High-throughput results deposited in PubChem BioAssay by several laboratories.
Compounds with a hit are over-represented: about 1.8% of the library has one in this group of screens.
MsrA inh: inhibitors of bovine MsrA | purified bovine MsrA, absorbance read-out | inhibition, % at 15.5 µM | 360,000 tested, 0.75% active | AID 651718
NPR2 activator: GC-B (human) receptor activation; P20594; HEK293-GC-B cells, CNP EC30, cGMP TR-FRET; 0% at EC30 CNP, 100% saturating CNP; activation, % at 10 µM; 370,000 tested, 0.11% active;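 active means activation at 10 µM reaching about 35% in either raw or pattern-adjusted values, limit read from the data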
MsrA act: activators of bovine methionine sulfoxide reductase A. AID 602163. 360,000 tested, 0.3% active. activation, % at 10.6 µM. purified bovine MsrA, absorbance read-out; in the data active means activation above about 7.5%
HTR2A ag: mouse HTR2A agonism via beta-arrestin recruitment | 360,000 tested, 0.66% active | activation, % at 7.6 µM | AID 624169 | CHO-K1 mHTR2A beta-arrestin complementation, luminescence; percent of 30 µM serotonin response | P35363;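 active means activation above a run cutoff, the mean activation of all tested compounds plus 3 SD, cut at about 14% in these data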
Target sequence (P35363 whole entry, looked up): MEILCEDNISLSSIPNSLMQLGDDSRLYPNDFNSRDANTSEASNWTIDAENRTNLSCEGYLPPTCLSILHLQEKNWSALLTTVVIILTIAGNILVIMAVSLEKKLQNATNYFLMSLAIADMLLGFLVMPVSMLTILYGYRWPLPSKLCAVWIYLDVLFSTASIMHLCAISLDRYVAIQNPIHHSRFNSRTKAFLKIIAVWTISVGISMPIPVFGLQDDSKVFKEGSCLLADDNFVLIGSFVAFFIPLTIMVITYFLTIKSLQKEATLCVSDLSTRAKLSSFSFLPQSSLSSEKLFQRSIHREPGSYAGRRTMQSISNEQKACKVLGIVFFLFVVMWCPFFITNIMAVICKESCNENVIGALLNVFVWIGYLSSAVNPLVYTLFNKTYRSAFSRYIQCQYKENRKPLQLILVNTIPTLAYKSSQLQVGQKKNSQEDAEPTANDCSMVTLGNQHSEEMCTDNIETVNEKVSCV
NPR1 activator: GC-A (human) enzyme activation. HEK293 GC-A cells, cGMP TR-FRET, EC30 ANP; 0% at EC30 ANP, 100% saturating ANP. activation, % at 10 µM. 370,000 tested, 0.14% active; in the data active means activation above about 40%
MsrA conf: bovine MsrA inhibition, confirmed | shares compounds with MsrA inh | purified bovine MsrA, absorbance read-out | inhibition, % at 15.5 µM | 2,300 tested, 41% active | AID 651822;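 further: coupled to thioredoxin reductase with NADPH and selenocystamine and DMSO as substrate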
A number is an active result; 0 = inactive; - = not tested or not shown; ! = a repeat was not active. Unless noted, no stated cut-off is given here; in the data, active means inhibition above about 4.5%; inactive means the rest.

SMILES	MsrA inh	NPR2 activator	MsrA act	HTR2A ag	NPR1 activator	MsrA conf
Cc1ccsc1/C=N/NC(=O)c1ccco1	5.6	0	0	0	0	5.8
CC(Nc1cc(N2CCOCC2)ccc1[N+](=O)[O-])c1ccccc1 (stereo not given)	29.6	0	0	0	0	20.6
Nc1ccc(-c2nc3ccc(N)cc3s2)cc1	5.6	0	0	0	0	7.5
COc1ccc(-c2cc(C(F)(F)F)nc(S(C)(=O)=O)n2)cc1	5.4	0	0	0	46	0
O=C(Nc1ccc(C(=O)O)cc1)/C(=C\c1ccco1)NC(=O)c1ccco1	4.8	0	0	0	0	4.9
CCOC(=O)N1CCN(/C=C(\C#N)c2nc3ccccc3s2)CC1	7.0	0	0	0	0	5.2
CCOC(=O)N1CCN(C(=O)C[C@H]2C[C@@]3(C(=O)OC)C(=C[C@H](C4CCCC4)O[C@@H]3C)N(Cc3ccco3)C2=O)CC1	-	0	-	-	0	-
Cc1cc(NC(=O)Nc2cccc(F)c2)n(-c2ccccc2)n1	-	0	-	-	0	-
COc1ccc(C(=O)CSc2nnc(-c3ccc(C(C)(C)C)cc3)n2C)cc1	-	0	-	-	0	-
O=C(OCC#CCSc1nnc(-c2cccc3ccccc23)o1)c1cccc(F)c1	-	0	-	-	0	-
CN(C)c1ccc(/C=N/NC(=O)c2ccccc2)cc1	4.7	0	0	0	0	0
Cc1noc(C)c1S(=O)(=O)N1CCCc2nc(-c3ccc(Br)cc3)ccc21	0	0	-	-	0	-
CCCCC#Cc1ccccc1COC[B-](F)(F)F	0	0	-	-	0	-
COc1ccc(CC(/C=C/c2ccc(F)cc2)c2ccccc2)cc1 (stereo not given)	-	0	-	-	0	-
CC(=O)c1ccc(NC(=O)/C(=C\c2ccco2)NC(=O)c2ccco2)cc1	5.7	0	0	0	0	5.4
COC(=O)Nc1nnc(COc2cccc(C)c2)s1	0	0	0	0	0	-
O=S1(=O)c2ccc(N3CCSCC3)cc2Oc2ccccc2CN1Cc1cn(Cc2cccc(F)c2)nn1	-	0	-	-	0	-
N#Cc1ccc(/C=C2\CC3(OC(=O)c4ccccc4)CCCN2C3)cc1 (stereo not given)	-	0	-	-	0	-
NS(=O)(=O)c1ccc2nc(NC(=O)c3ccc(Br)o3)sc2c1	4.8	0	0	0	0	5.7
C#CCn1c(=NC(=O)c2ccc(S(=O)(=O)N3CCCc4ccccc43)cc2)sc2cc(S(N)(=O)=O)ccc21	5.3	0	0	0	0	0
O=C(NCc1ccccc1)c1ccc(CO)cc1	-	0	-	-	0	-
CCc1nc(N)c(C#N)c(-c2ccccc2OC)c1C	4.7	0	0	0	0	0
C#CCOC(=O)/C(=C/C=C/c1ccccc1)NC(=O)c1ccccc1	5.2	0	0	0	0	0
COC(=O)CSC1=C(C#N)C(=O)NC(c2ccccc2)S1 (stereo not given)	6.1	0	0	0	0	4.8
O=C(c1cnc2sccn2c1=O)N(Cc1ccccc1)c1ccccn1	5.0	0	0	0	0	0
SMILES	MsrA inh	NPR2 activator	MsrA act	HTR2A ag	NPR1 activator	MsrA conf
Cc1cccc(CN2CCN(C3CN(Cc4cn(Cc5ccc(C(F)(F)F)cc5)nn4)S(=O)(=O)C3)CC2)c1 (stereo not given)	0	0	-	-	0	-
NC(=O)Cn1c(=O)n(Cc2ccccc2)c(=O)c2cccnc21	0	0	0	0	0	-
Cc1ccccc1OCC(=O)Nc1cccc(S(=O)(=O)NC2=NCCCCC2)c1	0	0	0	0	0	-
COc1ccc(S[C@]2(C(=O)N3CCN(c4ncccn4)CC3)CC(=O)N(C(=O)/C=C/c3ccccc3)[C@@H]2c2ccc(OC)cc2)cc1	-	0	-	-	0	-
CC1CCN(C2=NC(=O)N(c3ccc(Br)cc3)C(=O)C2)CC1	-	0	-	-	0	-
Cc1ccc(NC(=O)CCN2C(=O)c3cccc4cccc(c34)C2=O)cc1	0	0	0	0	0	-
N#C/C(=C(/O)c1ccco1)c1nc2ccccc2s1	4.8!	0	0	0	0	4.6
Nc1ccccc1C(=O)N=Nc1[nH]c(N)c2ccccc12	5.4	0	0	0	0	0
Cc1ccc(S(=O)(=O)NCC(=O)N2CCN(c3ccccn3)CC2)s1	-	0	-	-	0	-
O=C1C[C@@H](c2ccccc2)N=C2N(Cc3ccc4c(c3)OCO4)C/C(=C/c3ccccc3)N12	-	0	-	-	0	-
CCNC(=S)N/N=C(\C)c1cc2ccccc2o1	5.6	0	0	0	0	6.3
CCOC(=O)C1=NOC(C(C)=O)(C(=O)NC2CCCC2)C1 (stereo not given)	-	0	-	-	0	-
COc1ccc(/C=N/N=C2/NC(=O)C(CC(=O)O)S2)cc1OCc1ccccc1Cl (stereo not given)	6.5	0	0	0	0	6.4
CC(=O)N(C)c1ccc(N=Nc2ccc3ncccc3c2)cc1	5.3	0	0	0	0	4.9
c1cncc(-c2ccc3ncnc(NCc4ccc5c(c4)OCO5)c3c2)c1	0	0	0	0	0	-
COc1ccc(-n2c(/C=C(\C)O)nc(=O)c3c(C)cc(C)nc32)cc1	5.8	0	0	0	0	0
CCN1Cc2nnn(CC3CCCCC3)c2-c2ccccc2S1(=O)=O	-	0	-	-	0	-
COc1ccc(C(=O)C=Cc2ccc3c(c2)OCO3)cc1OC	0	0	0	0	0	-
CC(=O)N[C@@H](C)CCc1ccc(Oc2ccc(OC(C)C)nc2)cc1	-	0	-	-	0	-
COc1ccc(C2C(C(=O)N3CCCCC3C)CC(=O)N2c2ccc(OC)cc2)cc1 (stereo not given)	-	0	-	-	0	-
COC(=O)C1CN(Cc2ccccc2)CCS(=O)(=O)N1Cc1ccc(OC)cc1 (stereo not given)	-	0	-	-	0	-
Nc1cc2sc(-c3ccc(C(=O)O)cc3)nc2cc1Cl	5.5	0	0	0	0	0
O=[N+]([O-])c1cc([N+](=O)[O-])c(N2CCOCC2)cc1NCc1ccccc1	36.1	0	0	0	0	35.6
CCOC(=O)C(=CNc1ccc(C#N)cc1)C(=O)OCC	7.1	0	0	0	0	5.5
CCn1cnc2c1c(=O)n(CC(=O)NCc1ccccc1)c(=O)n2Cc1ccccc1	0	0	0	0	0	-
SMILES	MsrA inh	NPR2 activator	MsrA act	HTR2A ag	NPR1 activator	MsrA conf
O=C(Nc1ccc(Cl)c(Cl)c1)N(CCCN1CCOCC1)Cc1cccnc1	0	0	0	0	0	-
CCc1ccc(N2C(=O)C[C@@](C#N)(C(=O)OC)[C@H]2c2ccccc2)cc1	-	0	-	-	0	-
COc1cc(/C=N/N=C2/NC(=O)C(c3ccccc3)S2)ccc1O (stereo not given)	4.9	0	0	0	0	0
c1ccn(-c2ccc(-c3noc(CCc4ccncc4)n3)cc2)c1	-	0	-	-	0	-
CCc1ccc(CCC(=O)Nc2ccc(Br)cc2)o1	0	0	0	0	0	-
CN(C)c1ccc(/C=N/NC(=O)c2nonc2N)cc1[N+](=O)[O-]	4.9	0	0	0	0	0
CC(=O)c1ccc(NC(=O)CN2CCCC2)cc1	0	0	0	0	0	-
COc1cccc(Nc2nc3cc(OC)ccc3cc2C#N)c1	17	0	0	0	0	13
